From PubChem
An excerpt weighted towards active compounds, which were near 5.2% of everything screened.
Tau fluor cs: counter-screen for tau fibril formation inhibitors | tau K18 P301L Alexa594 fluorescence, heparin fibrillization | Potency, µM (series often up to 57.7 µM), for inactives: at the top dose activity change, negative = decrease | hit rate 0.93% among 280,000 | AID 1463; also: potency is read from the fitted curve at half-maximal effect; nearly all actives have a fitted effect of over 55% in size
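Human tau K18 P301L (15 uM unlabeled, 0.24 uM Alexa 594-labeled) in 100 mM sodium acetate pH 7 with 20 uM heparin, 6 hr at 37 C. ThT 30 uM added, 1 hr ambient; Alexa 594 FP and total fluorescence read at 555/632 nm.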
Tau ThT inhib: blocks human tau fibril formation measured by thioflavin T; hit rate 2.1% among 270,000; P10636; recombinant tau K18 P301L (four-repeat tau fragment), heparin-induced fibrillization, ThT fluorescence; AID 1460; Potency, µM (top dose mostly 57.4 µM), for inactives: at the highest dose activity, negative = inhibition, usual class: inhibitors; also: potency is read from the fitted curve at half-maximal effect; nearly all actives have a fitted effect of over 55% in size
Target sequence (P10636 561-689 P618L limits assumed): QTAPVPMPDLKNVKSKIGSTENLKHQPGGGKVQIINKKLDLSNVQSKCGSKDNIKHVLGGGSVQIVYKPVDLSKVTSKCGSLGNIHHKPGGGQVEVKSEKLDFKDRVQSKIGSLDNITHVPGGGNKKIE
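Heparin-induced fibrillization of the P301L-mutant K18 repeat-domain fragment of human tau was followed by ThT binding in quantitative high-throughput format.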
Tau FP inhib: inhibitors of human tau fibril formation. P10636. K18 P301L tau heparin fibrillization, Alexa594 FP, 6 h. Potency, µM (series often up to 57.7 µM), for inactives: top-dose activity, negative = inhibition, most hits filed as inhibitors. hit rate 0.39% among 280,000; also: potency is read from the fitted curve at half-maximal effect; nearly all actives have a fitted effect of over 55% in size
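Recombinant K18 P301L […], labeled with Alexa 594 at 0.24 uM over 15 uM unlabeled; heparin inducer 20 uM final; 37 C, 6 hr; FP endpoint.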
Sfp PPTase inh: blocks B. subtilis Sfp PPTase activity | AID 1490 | Potency, µM, inactives show largest response in the series, negative = inhibition, hits mostly inhibitors | Biochemical Sfp PPTase activity, qHTS | hit rate 3.5% among 310,000 | Q9F4F7;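 also: the enzyme is Sfp with the accession as filed and its product quenches rhodamine fluorescence; potency is read from the fitted curve at half-maximal effect; 0% = enzyme reaction without inhibitor and -100% = no enzyme wells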
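Sfp 15 nM + cpd, 15 min RT; start w/ rhodamine-CoA 5 uM, BHQ-2-YbbR 12.5 uM (final); 50 mM Hepes pH 7.6, 10 mM MgCl2, 0.01% NP-40, 0.01% BSA; read 525/598 nm at 0 and 30 min.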
Coupling enz: inhibits coupling enzyme system, counter-screen for aldolase hits | AID 2472 | hit rate 0.67% among 290,000 | coupling enzyme system counterscreen, AmpLite Red fluorescence | activity change, negative = inhibition, % at 58.2 µM, hits read low; in the data active = activity change below about -30%
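Fluorescence at 525 nm excitation and 598 nm emission measured inhibition of the coupled detection system without aldolase. Compounds (at 57.5 uM final) were preincubated 10 min at room temperature with coupling enzyme reagent before a 20 min substrate/AmpLite Red step.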
Sfp PPTase conf: confirmation of Bacillus subtilis Sfp PPTase inhibitors; hit rate 79% among 380; Potency, µM (series often up to 114 µM), for inactives: at the top dose activity change, negative = inhibition, actives largely listed as inhibitors; Sfp PPTase enzymatic assay, qHTS titration; shares compounds with Sfp PPTase inh; AID 2701;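 also: potency is read from the fitted curve at half-maximal effect; plate controls were uninhibited Sfp reaction for no effect and no enzyme control for full effect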
Target sequence (Q9F4F7 whole entry, looked up): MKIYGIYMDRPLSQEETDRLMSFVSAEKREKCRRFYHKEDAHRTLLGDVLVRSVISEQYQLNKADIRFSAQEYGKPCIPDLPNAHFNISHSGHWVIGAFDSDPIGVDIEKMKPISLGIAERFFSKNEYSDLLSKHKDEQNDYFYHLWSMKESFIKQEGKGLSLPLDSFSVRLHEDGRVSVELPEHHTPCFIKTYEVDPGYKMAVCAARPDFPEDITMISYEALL
Sfp gel assay: Blocks Sfp PPTase activity, gel read-out; shares compounds with Sfp PPTase inh; purified Sfp, gel-based phosphopantetheinylation read-out; Potency, µM, most hits filed as inhibitors; hit rate 20% among 210; AID 2707;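 active = potency below 100 µM; inconclusive = dose-dependent response but potency above 100 µM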;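 also: band intensities scaled against SCH202676 control wells before curve fitting; potency is an IC50 for inhibitors of Sfp transfer activity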
* = called active by the depositor; i = inactive; ? = inconclusive; nt = not tested or not shown; ! = not confirmed by another sample; [ ] = remark or other dose. Unless noted, calls follow the shape of the dose curve; as a rule, active = well fitted curve in the direction sought with a large enough effect; inconclusive = small, poorly fitted or top-dose-only effect, or another doubt; inactive = no such curve, though single readings can be large; an effect the other way counts as inactive or inconclusive. Unless noted, % is scaled to controls: 0 for no effect and ±100 for the full control effect.

SMILES | Tau fluor cs | Tau ThT inhib | Tau FP inhib | Sfp PPTase inh | Coupling enz | Sfp PPTase conf | Sfp gel assay
CC(C)(C)NS(=O)(=O)c1ccc(Oc2ncc(C(F)(F)F)cc2Cl)cc1 | -21% | -23% | 1% | 25µM* | 0 | 53µM* | i
Cc1nc2ccc(Cc3ccc4nc(C)[nH]c4c3)cc2[nH]1 | -2% | -5% | -8% | 6% | 2 | nt | nt
c1cncc(-c2nc(-c3ccco3)cs2)c1 | -21% | ? | ? | 7.9µM* | -4 | 15µM* | nt
COc1cccc(CCc2ccccc2OCC(CN(C)C)OC(=O)CCC(=O)O)c1 (stereo not drawn) | nt | nt | nt | 24% | nt | nt | nt
COC(=O)c1ccc(-c2nc(O)c(C)s2)cc1 | -6% | 13µM* | ? | 14µM* | 2 | 47µM* | nt
Cc1ccc(-c2cc(NC(=O)c3ccccc3Cl)on2)cc1 | -17% | -4% | -10% | nt | nt | nt | nt
COc1ccccc1N1CCN(C(=O)c2oc3cc(C)cc(C)c3c2C)CC1 | -10% | ? | 14% | 2µM* | -2 | 47µM* | i
Cc1ccccc1NC(=O)c1c(C)oc2ccc(O)c(CN3CCC(C)CC3)c12 | -11% | -5% | -6% | nt | nt | nt | nt
COCCNC(=O)c1cc2n(n1)CCCN(Cc1ccc(C)cc1)C2=O | -4% | -6% | 4% | nt | nt | nt | nt
Cc1ccc(CCNC(c2ccc(F)cc2)c2nnc(-c3ccccc3Cl)o2)cc1 (stereo not drawn) | -12% | -15% | 1% | nt | nt | nt | nt
Cc1ccc(CNC(=O)COc2ccc(C)nc2[N+](=O)[O-])cc1 | -4% | -3% | -5% | -13% | 6 | nt | nt
Cc1ccccc1-n1nc(C(=O)c2cccs2)cc(-c2nc3ccccc3[nH]2)c1=N | -22% | ? | 3% | 5% | 1 | nt | nt
Clc1ccccc1CSc1nc2ccncc2[nH]1 | -6% | -5% | -5% | 56µM* | 3 | ? | ?
CN1CCCC[C@@H]1CCN1c2ccccc2Sc2ccc(S(C)=O)cc21 (stereo partly drawn) | nt | nt | nt | 20µM*! | -5 | 42µM* | 19µM*
NC(=O)CSc1nc2scc(-c3ccco3)c2c(=O)n1-c1ccccc1 | -25% | ? | ? | 6.3µM* | 3 | 15µM* | nt
Cc1ccc(NC(=O)c2ccc(CN3CC(=O)N4CCCCC4C3=O)cc2)cc1 (stereo not drawn) | -9% | -6% | 3% | nt | nt | nt | nt
O=C(N/N=C/c1ccc(N2CCCCC2)o1)C(O)(c1ccccc1)c1ccccc1 | -24% | ? | ? | 8.9µM* | -7 | 37µM* | nt
O=c1c2sc3ccccc3c2n(Cc2cccc(C(F)(F)F)c2)c(=O)n1Cc1ccc(F)cc1 | -13% | 1% | -14% | nt | nt | nt | nt
COc1cccc(-c2nn(C)c3sc(C(=O)NCc4ccc(C)o4)cc23)c1 | -4% | -1% | -4% | 3.5µM* | -4 | 24µM* | nt
C=CCN1CCc2nc(N)sc2CC1 | -11% | ? | ? | 56µM*! | 0 | 59µM* | ?
CCSc1nnc(NC(=O)C2CCCCC2C(=O)OCC(F)(F)C(F)F)s1 (stereo not drawn) | 4% | -2% | 3% | 22µM* | -1 | 53µM* | nt
Cc1cc(N2CCOCC2)nc2ccc(NC(=O)CCC(=O)N3CCCCC3)cc12 | -13% | ? | 3% | 11% | 1 | nt | nt
C#CCn1c(=O)c2c(nc(/C=C/c3cccc(OC)c3)n2C)n(CCCO)c1=O | nt | nt | nt | 25% | -2 | nt | nt
CCN(CC)S(=O)(=O)c1ccc(C(=O)N2CC(=O)Nc3ccc(F)cc3C2c2ccccc2)cc1 (stereo not drawn) | -12% | -5% | 1% | nt | nt | nt | nt
CCCn1c(C)nc2c(NCC3CCCN3CC)nc(C)nc21 (stereo not drawn) | -4% | -2% | -4% | 21% | 4 | nt | nt
SMILES | Tau fluor cs | Tau ThT inhib | Tau FP inhib | Sfp PPTase inh | Coupling enz | Sfp PPTase conf | Sfp gel assay
COc1ccc(/C=C2\SC(=S)N(C(Cc3ccccc3)C(=O)O)C2=O)cc1 (stereo not drawn) | -7% | ? | -11% | -42% | 10 | nt | nt
Cc1ccc(-c2nc3cnccn3c2Nc2c(C)cccc2C)o1 | -19% | ? | ? | 0.5µM* | 3 | 4.2µM* | i
Cc1cc(C)c2c(n1)nn1c(C)c(CCC(=O)Nc3cccc(C)c3C)c(C)nc21 | -8% | ? | -2% | nt | nt | nt | nt
O=C(O)C1CCCN1 (stereo not drawn) | nt | nt | nt | ? | 1 | nt | nt
Cc1sc2c(c1C)C(=O)NC(c1ccccc1F)N2 (stereo not drawn) | -13% | -7% | -6% | 7.9µM* | -2 | 7.4µM* | i
COc1ccccc1CC(Cc1nc2ccccc2[nH]1)c1nc2ccccc2[nH]1 (stereo not drawn) | ? | -8% | -10% | 5µM* | -6 | 17µM* | nt
Cc1sc(NC(=O)c2ccccc2)c(C(=O)NC(C)C)c1C | 1% | -8% | 5% | 14% | -3 | nt | nt
Cn1c(SCC(=O)c2cc3ccccc3o2)nnc1-c1ccccc1 | -2% | ? | -5% | 13µM* | 2 | 53µM* | nt
COc1ccccc1C1=Nn2c(COc3ccccc3)nnc2SC1 | -27% | ? | ? | 14µM* | 1 | 11µM* | nt
CCOC(=O)N1CCN(CCC(=O)c2ccc(OC)cc2)CC1 | 9% | ? | 20% | -2% | -1 | nt | nt
COc1ccc(/C=C(\CC(=O)O)c2nc3ccccc3s2)cc1O | -17% | ? | 10% | -6% | 4 | nt | nt
CN1CCN(c2cc(-c3ccccc3Cl)ncn2)CC1 | nt | nt | nt | 9% | 3 | nt | nt
COc1ccc(C(=O)/C=C/C(=O)N(CC(=O)NC2CCCCC2)Cc2cccs2)c(O)c1 | -10% | ? | -8% | 3.2µM* | 1 | 3.3µM* | 2.1µM*
Cc1sc2nc(SCc3nc(-c4cccs4)no3)n(-c3ccccc3)c(=O)c2c1C | -12% | -1% | 0% | 4µM* | -2 | 5.9µM* | i
